The target of experiment [1] is Cytochrome P450 3A4 (Homo sapiens) (UniProt P08684). The experiment in a line: qHTS Assay for Inhibitors and Substrates of Cytochrome P450 3A4 (AID 884). For activity change, negative = inhibition: % is set by controls: 0 for no effect and ±100 for the full control effect. Note: nearly all actives have a fitted effect of over 50% in size. Note: potency is the fitted concentration of half-maximal effect. Put shortly: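 20 nM human CYP3A4 with 25 uM Luciferin-PPXE (at KM) in 200 mM KPO4, preincubated 10 min with compound; NADPH regeneration started a 60 min RT reaction. Luciferin detected by luminescence, normalized to 57 uM ketoconazole as full inhibition.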

A short description of experiment [2]: qHTS Assay for Lipid Storage Modulators (AID 1519; calls by dose curve; for activity change, negative = inhibition: % is set by controls: 0 for no effect and ±100 for the full control effect). The conditions noted are these: Drosophila S3 cells, BODIPY lipid droplet/cell ratio, laser cytometry, cells loaded with oleic acid; for activity change, negative = inhibition: at 57.5 µM (top of the series). Put shortly: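 Cells seeded at 5,000 per well were treated with compounds over a concentration series and loaded with oleic acid (400 uM, as added). Lipid droplet fluorescence (488 nm excitation, 500-530 nm channel) was read by laser-scanning cytometry and normalized to 20 uM Triacsin C.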

Experiment [3] has as its target DNA dC->dU-editing enzyme APOBEC-3G (Homo sapiens) (UniProt Q9HC16). The experiment in a line: qHTS for inhibitors of Vif-A3G interactions: Validation (AID 588379). Note: 0% is about no effect. Put shortly: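 HeLa cells stably expressing Vif and A3G-eYFP, 700 cells/well, incubated overnight at 37 deg C, then exposed to compound overnight at 37 deg C. Inhibition of Vif-mediated degradation read as increased yellow fluorescence (Ex 488/Em 500-530) by laser-scanning cytometry.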

The nature of experiment [4]: Confirmation and Secondary Assay for Modulators of Hemoglobin Beta Chain Splicing at IVS2 654 locus (AID 910).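 Note: per-well total GFP intensity by laser scanning cytometry after 2-day treatment; % of control where 0% means no effect.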 Put shortly:
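HeLa cells stably carrying EGFP interrupted by mutant beta-globin IVS2-654 intron (CMV-driven) were treated with compound for 2 days at 37C; corrected splicing was scored as total peak GFP intensity per well (488 nm excitation, 500-520 nm emission).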

A short description of experiment [5]: Confirmation and Secondary Assay for Modulators of Hemoglobin Beta Chain Splicing at IVS2 705 locus (AID 930).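 Note: HeLa cells stably expressing the EGFP-705 splicing reporter; GFP fluorescence per well restored by corrected splicing of the IVS2-705 intron in EGFP; % of control where 0% means no effect.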 Put shortly: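 Per-well GFP, captured at 1 x 8 µm resolution with 488 nm excitation, served as the read-out for HeLa EGFP-705 cells incubated 2 days with test compound versus DMSO.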
Experiment [6] has as its target Ubiquitin carboxyl-terminal hydrolase 1 (Homo sapiens) (UniProt O94782). The experiment in a line: Inhibitors of USP1/UAF1: Pilot qHTS (AID 504865).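 Note: rhodamine fluorescence freed from ubiquitin-rhodamine substrate followed over time; top concentration of the series differs between compounds; % is set by controls: 0 for no effect and ±100 for the full control effect; nearly all actives have a fitted effect of over 35% in size.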 Put shortly:
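In 50mM HEPES pH 7.8 containing 0.5mM EDTA, 1mM TCEP, 0.1 mg/ml BSA and 0.01% Tween-20, 1nM USP1/UAF1 is exposed to compound for 15 min, then Ub-Rho (150nM final) is added and fluorescence is read over time.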

In experiment [7] the target is Cytochrome P450 3A4 (Homo sapiens) (UniProt P08684). In words: qHTS Assay for Activators of Cytochrome P450 3A4 (AID 885). Note: nearly all actives have a fitted effect of over 65% in size. Put shortly:
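Signal was normalized against complete inhibition by 57 uM ketoconazole. The reaction used 20nM CYP3A4 with 25uM Luciferin-PPXE, 10-min compound preincubation and a 60-min NADPH-supported step at RT.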

Setting [8] is: measured here: cell count channel max response.
[9] abbreviates: measured here: lipid channel max response.

SMILES strings stand for the structures. Inconclusive results are not listed. The source made the active and inactive calls. Unless noted, calls come from the whole dose curve; as a rule, active = well fitted curve in the direction sought with a large enough effect; inconclusive = small, poorly fitted or top-dose-only effect, or another doubt; inactive = no such curve, though single readings can be large; an effect the other way counts as inactive or inconclusive.

Ubiquitin carboxyl-terminal hydrolase 1 (Homo sapiens), sequence (O94782 whole entry, looked up): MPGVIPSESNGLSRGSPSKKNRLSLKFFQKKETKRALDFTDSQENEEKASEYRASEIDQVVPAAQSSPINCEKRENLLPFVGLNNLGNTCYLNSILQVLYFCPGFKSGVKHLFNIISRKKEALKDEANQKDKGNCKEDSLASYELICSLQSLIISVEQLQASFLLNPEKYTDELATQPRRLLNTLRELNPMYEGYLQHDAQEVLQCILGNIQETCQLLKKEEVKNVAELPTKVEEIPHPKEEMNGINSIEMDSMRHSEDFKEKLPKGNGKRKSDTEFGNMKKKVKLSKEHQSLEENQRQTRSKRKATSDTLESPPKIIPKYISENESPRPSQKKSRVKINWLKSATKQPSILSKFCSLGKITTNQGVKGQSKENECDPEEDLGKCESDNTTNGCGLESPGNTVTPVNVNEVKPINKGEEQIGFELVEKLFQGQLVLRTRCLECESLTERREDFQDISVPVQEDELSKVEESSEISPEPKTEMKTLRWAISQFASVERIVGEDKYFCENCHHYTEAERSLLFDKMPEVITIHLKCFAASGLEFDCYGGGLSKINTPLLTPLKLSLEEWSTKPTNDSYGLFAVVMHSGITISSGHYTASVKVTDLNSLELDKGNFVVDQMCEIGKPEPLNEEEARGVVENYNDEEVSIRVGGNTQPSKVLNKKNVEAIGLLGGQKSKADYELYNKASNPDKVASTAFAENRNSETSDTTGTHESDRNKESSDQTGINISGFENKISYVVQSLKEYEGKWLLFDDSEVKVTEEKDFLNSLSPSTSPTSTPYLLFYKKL
DNA dC->dU-editing enzyme APOBEC-3G (Homo sapiens), sequence (Q9HC16 whole entry, looked up): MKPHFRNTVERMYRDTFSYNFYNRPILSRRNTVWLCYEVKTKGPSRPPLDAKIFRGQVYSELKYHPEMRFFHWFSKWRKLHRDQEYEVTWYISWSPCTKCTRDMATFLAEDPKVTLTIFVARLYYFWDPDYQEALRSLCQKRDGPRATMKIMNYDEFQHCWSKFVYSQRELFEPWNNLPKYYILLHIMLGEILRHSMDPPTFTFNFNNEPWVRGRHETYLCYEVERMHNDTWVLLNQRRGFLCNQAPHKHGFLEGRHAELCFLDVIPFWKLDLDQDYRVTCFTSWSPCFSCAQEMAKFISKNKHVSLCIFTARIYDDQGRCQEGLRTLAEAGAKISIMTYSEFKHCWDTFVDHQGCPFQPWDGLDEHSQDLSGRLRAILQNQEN
Cytochrome P450 3A4 (Homo sapiens), sequence (P08684 whole entry, looked up): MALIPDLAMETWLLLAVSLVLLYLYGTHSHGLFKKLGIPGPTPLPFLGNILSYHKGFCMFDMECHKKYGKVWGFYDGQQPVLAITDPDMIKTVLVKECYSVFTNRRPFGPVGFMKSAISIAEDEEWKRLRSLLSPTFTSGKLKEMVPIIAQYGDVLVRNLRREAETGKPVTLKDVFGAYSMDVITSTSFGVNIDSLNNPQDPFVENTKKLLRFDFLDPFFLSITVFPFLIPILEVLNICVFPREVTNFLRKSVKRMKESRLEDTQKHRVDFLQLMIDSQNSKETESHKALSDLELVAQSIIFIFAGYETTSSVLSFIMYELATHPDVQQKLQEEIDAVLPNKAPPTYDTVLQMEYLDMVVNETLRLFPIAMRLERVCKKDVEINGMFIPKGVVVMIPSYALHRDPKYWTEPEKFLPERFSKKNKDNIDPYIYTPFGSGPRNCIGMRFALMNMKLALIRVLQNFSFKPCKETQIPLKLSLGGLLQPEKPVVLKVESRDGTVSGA

In the case of `CC(=O)N1CC2CC(C1)c1cccc(=O)n1C2` (stereo unspecified), the Potency entry in experiment [1] is “inactive”. The activity change, negative = inhibition in experiment [2] is -4.96% (inactive). Moreover, the max response is -29.2% in experiment [2] (setting [8]) and -33.4% in experiment [2] (setting [9]). Further, the result in experiment [3] was inactive.
As for `C[C@]12CCC3C(CC[C@]4(O)CC(O)CC[C@@]34C=O)[C@]1(O)CCC2C1=CC(=O)OC1` (stereo partly specified), the Potency result in experiment [4], in experiment [5] and in experiment [6] was “inactive” throughout. The activity change, negative = inhibition in experiment [2] was -3.74% (inactive). Besides, the values for the max response in experiment [2] (setting [8]) and in experiment [2] (setting [9]) were 12.5% and 11%, respectively.
Regarding `NNCc1ccccc1`, the Potency result in experiment [7], in experiment [4], in experiment [5] and in experiment [6] was “inactive” each time. Besides, in experiment [2], the activity change, negative = inhibition is 14.8% (inactive). In addition, the max response in experiment [2] (setting [8]) came out at 5.74%; in experiment [2] (setting [9]), 20.3%.
Regarding `O=c1ccc2cc(OC3OC(CO)C(O)C(O)C3O)c(O)cc2o1` (stereo unspecified), in experiment [2], the activity change, negative = inhibition is -4.17% (inactive). In addition, the max response in experiment [2] (setting [8]) was -25.8%; in experiment [2] (setting [9]), -27.2%. Besides, the compound was called inactive in experiment [3].
As for `CC1/C=C/C=C/CC/C=C/C=C/C=C/C=C/C(OC2OC(C)C(O)C(N)C2O)CC2O[C@](O)(CC(O)C(O)CCC(O)CC(O)CC(O)CC(=O)OC(C)C(C)C1O)CC(O)C2C(=O)O` (stereo partly specified), the Potency entry in experiment [4], in experiment [5] and in experiment [6] was “inactive” each time. Besides, the activity change, negative = inhibition in experiment [2] was 9.08% (inactive). The max response was found to be 17% in experiment [2] (setting [8]) and 32% in experiment [2] (setting [9]).
In the case of `CC1=C2C3OC(=O)C(C)C3CC[C@@]2(C)C=CC1=O` (stereo partly specified), the Potency result in experiment [7], in experiment [4] and in experiment [6] was “inactive” throughout. Also, the activity change, negative = inhibition in experiment [2] is 1.14% (inactive). Besides, the max response in experiment [2] (setting [8]) is 15.1%; in experiment [2] (setting [9]), 16.8%.
In the case of `CC(=O)OC1CCC23C(=O)OC45CCC(C6=CC(=O)OC6)C4(C)CCC2C5CCC3(O)C1` (stereo unspecified), the Potency entry in experiment [1], in experiment [5] and in experiment [6] was “inactive” in each case. In addition, the activity change, negative = inhibition in experiment [2] is -4.87% (inactive). In addition, the results for the max response in experiment [2] (setting [8]) and in experiment [2] (setting [9]) were 6.6% and 2.69%, respectively.
For the compound `COc1cc(OC)c2c(c1)OC(c1ccc(OC)c(OC)c1)C(O)C2` (stereo unspecified), the Potency result in experiment [1], in experiment [5] and in experiment [6] was “inactive” throughout. Moreover, the activity change, negative = inhibition in experiment [2] was 10.8% (inactive). Further, the results for the max response in experiment [2] (setting [8]) and in experiment [2] (setting [9]) were 10.1% and 29.4%, respectively.
As to `CN1C2CC(OC(=O)C(CO)c3ccccc3)CC1C(O)C2` (stereo unspecified), the Potency result in experiment [1], in experiment [4], in experiment [5] and in experiment [6] was “inactive” each time. For the same compound, the activity change, negative = inhibition in experiment [2] is 5.64% (inactive). The max response in experiment [2] (setting [8]) turned out to be 7.52%; in experiment [2] (setting [9]), 14.4%.
`COc1cc2c(cc1OC)[C@]13CCN4CC5=CCOC6CC(=O)N2[C@@H]1[C@@H]6C5C[C@@H]43` (stereo partly specified): the Potency result in experiment [1] was “inactive”. In addition, in experiment [2], the activity change, negative = inhibition is -2% (inactive). Moreover, the max response in experiment [2] (setting [8]) and in experiment [2] (setting [9]) was -11.3% throughout. Also, the call in experiment [3] was inactive.
Take `CCC(C)C(=O)c1c(O)c(C)c2oc3c(C)c(O)c(C(=O)C(C)CC)c(O)c3c2c1O` (stereo unspecified): the Potency result in experiment [1], in experiment [5] and in experiment [6] was “inactive” in each case. Further, the activity change, negative = inhibition in experiment [2] was -5.67% (inactive). Moreover, the max response in experiment [2] (setting [8]) was -3.74%; in experiment [2] (setting [9]), -10.1%.
As for `CC1CC(O)[C@]2(O)[C@]13CC(=O)OC[C@@]2(C)[C@@](C)(O)C(=O)C3` (stereo partly specified), the Potency entry in experiment [7] and in experiment [4] was “inactive” in each case. In addition, the activity change, negative = inhibition in experiment [2] is 1.46% (inactive). Moreover, the max response in experiment [2] (setting [8]) is 13.4%; in experiment [2] (setting [9]), 16.3%.
With `CC(=O)OC1CC(OC(C)=O)[C@]2(C)C(CC(OC(C)=O)[C@]3(C)C2CC[C@@]2(C)C(c4ccoc4)C(=O)C4O[C@]432)C1(C)C` (stereo partly specified), in experiment [1], the Potency was 3.98 µM (active). Moreover, the Potency entry in experiment [7], in experiment [4] and in experiment [5] was “inactive” throughout. The activity change, negative = inhibition in experiment [2] was -15.3% (inactive). The max response in experiment [2] (setting [8]) was -13.1%; in experiment [2] (setting [9]), -24.4%.

Source of the values: PubChem BioAssay (NCATS).
